# According to PubChem BioAssay (NCI):
# This is part of a sample that, as a whole, favours compounds with a hit. Of some 83,000 tested, about 20% had one in any assay.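 Activity criterion: percent growth below 10, measured after cells in 96-well plates were exposed to a single compound concentration for 48 hours.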 Calls of active or inactive are those of the source.
# System: SK-MEL-2 melanoma
# Assay: NCI-60 one-dose screen, 48 h (100 = growth as untreated, 0 = no growth, -100 = all killed)
# Settings: 10 µM unless noted
row,SMILES,growth
1,CC1(C)[C@@H](O[C@@H]2OC[C@@H](O[C@@H]3O[C@H](CO)[C@@H](O)[C@H](O)[C@H]3O[C@@H]3OC[C@@H](O)[C@H](O)[C@H]3O)[C@H](O)[C@H]2O[C@@H]2O[C@H](CO)[C@@H](O)[C@H](O)[C@H]2O)CC[C@]2(C)[C@H]3CC[C@]45OC[C@@]6(CC[C@](C)(C=O)C[C@H]64)[C@H](O)C[C@@]5(C)[C@]3(C)CC[C@@H]12,-90.2% (active)
2,O=C(CCl)NNc1nccc(Nc2ccc(S(=O)(=O)Nc3ccncc3)cc2)n1,38% (inactive)
3,CS(=O)(=O)Nc1cc(-c2ccc3ncc(C#N)c(Nc4ccc(F)c(Cl)c4)c3c2)cnc1Cl,-59.9% (active)
4,Cc1[nH]c(C2CC(c3ccc(C(F)(F)F)c(F)c3)=NN2c2ccccc2)c(C)c1C(=O)NCC(F)(F)F (centres undefined),104% (inactive)
5,O=P(O)(O)OCC1OC(n2cnc3c(NCc4ccco4)ncnc32)C(O)C1O (centres undefined),89.2% (inactive)
6,C=CN(C(=O)N1CCN(c2cc3c(cc2F)c(=O)c(C(=O)O)cn3C2CC2)CC1)c1nc(-c2ccc(OC)cc2)cs1,18.4% (inactive)
7,CC(=O)Oc1ccc(OC(C)=O)c2ccccc12,113% (inactive)
8,O=C1c2ccccc2C(=O)c2c1cc1c(c2[N+](=O)[O-])OCO1,-30.8% (active)
9,Cc1cccc2c1C[C@@]1(C2=O)C(c2ccc(C(C)(C)C)cc2)=NOS1=O (some centres undefined),93.1% (inactive)
10,COc1cccc(Nc2ncnc3cc(NC(=O)CCl)ccc23)c1,-45.3% (active)
11,NC(N)=NS(=O)(=O)c1ccc(NC2=C(I)C(=O)c3ncccc3C2=O)cc1,106% (inactive)
12,Cc1c(CN)cc(-c2ccc(Cl)cc2)n1-c1ccccc1,90.2% (inactive)
13,O=C1Nc2ccccc2C1(c1c[nH]c2ccccc12)c1c[nH]c2ccccc12,87.7% (inactive)
14,CCn1c(-c2cc3c([nH]c4ccccc43)c(-c3cccc(O)c3)n2)n[nH]c1=S,-22.2% (active)
15,CCN(CC)c1ccc(/C=N/NC(=O)Cc2ccc(Nc3ccnc(C(F)(F)F)c3)cc2)c(O)c1,56.1% (inactive)
16,COc1ccc2c(c1)c(-c1nc(-c3c[nH]c4ncccc34)cs1)cn2CCCN1CCOCC1,11.4% (inactive)
17,CNC(C)[C@H]1CCC2C3CC=C4C(=O)[C@@H](NC(=O)C=C(C)C)CC[C@]4(C)C3CC[C@@]21C (some centres undefined),23.8% (inactive)

row,SMILES,growth
1,CN(Cc1ccccc1)c1nc(Cl)c(C2CC(c3ccccc3)=NN2c2ccccc2)s1 (centres undefined),78.5% (inactive)
2,N#CC1=C(N)Oc2ccc3ccccc3c2C1c1ccc([N+](=O)[O-])cc1 (centres undefined),93.9% (inactive)
3,COc1ccc(C(=O)Cn2c(C(=O)c3ccc(OC)cc3)nc3ccccc32)cc1,88.4% (inactive)
4,CC1C(/C=N/NC(N)=S)C(C#N)(C#N)C1(C#N)C#N (centres undefined),114% (inactive)
5,O=C(Cc1ccc(/C=C/C(=O)c2ncc[nH]2)cc1)Nc1cc(C(F)(F)F)cc(C(F)(F)F)c1,110% (inactive)
6,CCOC(=O)c1ccccc1-c1c2ccc(=[N+](C)C)cc-2oc2cc(N(C)C)ccc12,4.77% (active)
7,CCN1C(=O)N(CC)C2C1NN=c1s/c(=C\c3ccc(C(F)(F)F)cc3)c(=O)n12 (centres undefined),56.1% (inactive)
8,Cc1nn(-c2ccccc2)c(N)c1N=C1NC(=O)/C(=C/c2ccc(Br)cc2)S1,104% (inactive)
9,O=C(c1c[nH]c2ccccc12)c1n[nH]c(=S)n1-c1cccc(Br)c1,85.9% (inactive)
10,Cc1ccc(/C=C/C(=O)Nc2ncc(Cc3ccc(F)cc3)s2)o1,46.9% (inactive)
11,O=C1/C(=C\c2cccc3nccnc23)SC(=S)N1CCc1ccc(O)cc1,108% (inactive)
12,COc1cccc(/C=C/C(=O)c2cccc(Nc3nc(Nc4ccccc4)nc(Nc4ccccc4)n3)c2)c1,57.9% (inactive)
13,C=C1C(=O)O[C@H]2[C@H]1CC/C(COC(=O)c1cc3cc(Cl)ccc3[nH]1)=C\CC[C@@]1(C)O[C@@H]21,-84.2% (active)
14,COc1ccc(Cn2cc(C(=O)N=Nc3c(O)[nH]c4c(C)cccc34)nn2)cc1,91.9% (inactive)
15,NC(=O)c1cnc(Nc2cccc(N)c2)nc1NCCCNC(=O)C1CCC1,65.2% (inactive)
16,CC1=C2[C@@H](CC1)[C@]1(C)O[C@@](C3CCCCC3)(C[C@H]1OC(=O)CO)[C@H]2OC(=O)/C=C/c1ccccc1,80.3% (inactive)
17,O=C(Nc1cnc(Nc2ccc(N3CCOCC3)nc2)nc1Oc1ccc(C(F)(F)F)cc1)c1ccncc1,94.8% (inactive)
